Records with an inconclusive call do not appear. Active and inactive are the calls of the source. Cut-off read from the data, not from the text of the source, unless noted: active = inhibition above about 30%; inactive = the rest.
What was measured:
[1] = Her2 expression decrease, cell viability multiplex – SKBR3 breast tumor cells, AlphaScreen, ATP viability, primary screen (AID 461;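 active = Her2 level under about 52% in both replicate screens, with viability over 70% of control, limit read from the data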;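 for Her2 level: lower value means less Her2 protein in the cells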;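 for viability: percent of carrier control wells set as 100% viability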); settings: SKBR3 Her2 protein level, 18-24 h, measured here: SKBR3 viability, ATP luminescence, at 10 µM
[2] = molecular target: Receptor tyrosine-protein kinase erbB-2 (Homo sapiens) (UniProt P04626); test: as above; settings: 18-24 h, at 10 µM, stronger effect = lower value
[3] = reduced viability of SK-BR-3 breast cancer cells – cell-based, 24 h, human, pilot screen (AID 572;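 active = viability at or below 10% of carrier control in both of two separate runs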;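 note: compound exposure lasted between 18 and 24 h rather than exactly 24 h; 100% = carrier-treated control wells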); settings: SK-BR-3 viability, CellTiter-Glo luminescence, at 10 µM, stronger effect = lower value
[4] = HUVEC growth inhibition – cell-based, human, primary screen (AID 575;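 active = viability at or below 30% in both replicate assays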;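 note: 100% = median of untreated cell wells with 0.1% DMSO on each plate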); settings: HUVEC proliferation, CellTiter-Glo luminescence, 72 h; at 10 µM; stronger effect = lower value
[5] = H69AR cell proliferation blockers – human, duplicate replicates, primary screen (AID 580;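 active = viability at or under a set limit in both replicates, limit being median viability minus 3 SD, cut at about 48% in these data, passing the limit was not always enough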;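 note: 100% = mean luminescence of untreated wells and 0% = no signal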); settings: H69AR lung tumor cells viability, ATP luminescence, 72 h; at 10 µM; stronger effect = lower value
[6] = MRP1 drug-resistance reversers in H69AR cells – cell-based, doxorubicin co-treatment, pilot screen (AID 601;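 active = viability loss from added drug above about 55%, and viability with drug at most 40%, in both replicates, limit read from the data, passing the limit was not always enough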); settings: CellTiter-Glo, 72 h, at 10 µM; for differential viability (reversal): stronger effect = higher value
[7] = yeast transport mutant growth inhibition pilot in 384-well plates, post-Golgi transport modulator project (AID 636; in the data active = inhibition above about 31%); settings: absorbance 615 nm, about 18 h, stronger effect = higher value
[8] = growth suppression of yeast trafficking mutant, preliminary HTS, modulators of trafficking downstream of Golgi apparatus project, 1536-format plate, OD 615 nm (AID 637); settings: yeast transport mutant growth, absorbance 615 nm, 18 h; stronger effect = higher value
[9] = S. cerevisiae growth inhibition in permissive medium (OD615), pilot counter-assay for S. cerevisiae lifespan shortening project, permissive growth control (AID 705;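 active = growth inhibition above 25% in both replicates, a cutoff set 3 SD above the mean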); settings: OD615, 24 h, at 10 µM, stronger effect = higher value
[10] = S. cerevisiae growth inhibition in restrictive medium, OD615, pilot screen, restrictive growth control, yeast lifespan reduction project (AID 706;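 active = growth inhibition above a set limit, 3 SD over mean compound inhibition, in both replicates, cut at about 43% in these data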;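 note: modified DeaD lifespan yeast strain shifted to restrictive glucose medium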); settings: OD615, 48 h, at 10 µM, stronger effect = higher value
[11] = doxorubicin toxicity protection in MRP-1 cells – H69AR cells, CellTiter-Glo, duplicate, MRP-1 activator project, pilot screen (AID 807;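 active = viability increase at or above a cutoff of the median across tested compounds plus 3 SD, cut at about 8.5% in these data, passing the limit was not always enough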;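 note: compound pretreatment 18-22 h then 72 h combined with doxorubicin; 0% = doxorubicin alone and 100% = vehicle without doxorubicin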); settings: H69AR viability with doxorubicin, CellTiter-Glo luminescence; at 10 µM; stronger effect = higher value
[12] = viability of HCT116 without oncogenic beta-catenin – human colon tumor cells, pilot screen (AID 823;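 active = cell viability at or below a set limit in both duplicate runs, the limit being the all-compound median minus 4 SD, cut at about 23% in these data, passing the limit was not always enough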;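 note: 0% = wells killed by 20 µM Hyamine and 100% = untreated DMSO cell wells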); settings: HCT116 beta-catenin knockout viability, CellTiter-Glo, 60 h; at 10 µM; stronger effect = lower value
[13] = viability of PTEN-null HCT116 cells – cell-based, HCT116 clonal line, CellTiter-Glo, pilot screen (AID 824;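 active = viability at or below 27.92% in each of two runs, the all-compound median minus 4 SD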;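 note: 0% = 20 µM Hyamine control and 100% = vehicle cell control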); settings: HCT116 PTEN-deleted viability, 60 h, at 10 µM, stronger effect = lower value
[14] = RAM pathway blockade in budding yeast – dse1pr::URA3 reporter, 5-FOA selection, pilot screen (AID 869;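 active = inhibition over a set limit, the all-compound mean plus 3 SD, in both replicate runs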;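 note: 0% = DMSO wells with no growth and 100% = 10 µM 1-NA-PP1 with full growth; RAM network block rescues cells from 5-FOA so hits raise OD615 growth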); settings: S. cerevisiae dse1pr::URA3 5-FOA growth, OD615, 2 d; at 10 µM; stronger effect = higher value; strain carries analog-sensitive mutant Cbk1 kinase
[15] = RAM signaling pathway blockade in yeast – S. cerevisiae, Pdr1DBD-CYC8 efflux-inhibited sensitized strain, primary screen (AID 1298;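 active = RAM network inhibition above 8.4% in each of two replicates, 3 SD over the compound average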;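 note: 0% = DMSO untreated cells without growth and 100% = 10 µM 1-NA-PP1 full growth; higher means more yeast growth rescued from 5-FOA killing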); settings: S. cerevisiae cbk1-as DSE1-URA3 strain, 5-FOA growth OD615, 2 d; at 50 µM; stronger effect = higher value
[16] = H69AR cells + 2 uM doxorubicin, measured here: viability with 2 uM doxorubicin, stronger effect = lower value
[17] = H69AR cells, compound alone cytotoxicity

Receptor tyrosine-protein kinase erbB-2 (Homo sapiens), sequence (P04626 whole entry, looked up): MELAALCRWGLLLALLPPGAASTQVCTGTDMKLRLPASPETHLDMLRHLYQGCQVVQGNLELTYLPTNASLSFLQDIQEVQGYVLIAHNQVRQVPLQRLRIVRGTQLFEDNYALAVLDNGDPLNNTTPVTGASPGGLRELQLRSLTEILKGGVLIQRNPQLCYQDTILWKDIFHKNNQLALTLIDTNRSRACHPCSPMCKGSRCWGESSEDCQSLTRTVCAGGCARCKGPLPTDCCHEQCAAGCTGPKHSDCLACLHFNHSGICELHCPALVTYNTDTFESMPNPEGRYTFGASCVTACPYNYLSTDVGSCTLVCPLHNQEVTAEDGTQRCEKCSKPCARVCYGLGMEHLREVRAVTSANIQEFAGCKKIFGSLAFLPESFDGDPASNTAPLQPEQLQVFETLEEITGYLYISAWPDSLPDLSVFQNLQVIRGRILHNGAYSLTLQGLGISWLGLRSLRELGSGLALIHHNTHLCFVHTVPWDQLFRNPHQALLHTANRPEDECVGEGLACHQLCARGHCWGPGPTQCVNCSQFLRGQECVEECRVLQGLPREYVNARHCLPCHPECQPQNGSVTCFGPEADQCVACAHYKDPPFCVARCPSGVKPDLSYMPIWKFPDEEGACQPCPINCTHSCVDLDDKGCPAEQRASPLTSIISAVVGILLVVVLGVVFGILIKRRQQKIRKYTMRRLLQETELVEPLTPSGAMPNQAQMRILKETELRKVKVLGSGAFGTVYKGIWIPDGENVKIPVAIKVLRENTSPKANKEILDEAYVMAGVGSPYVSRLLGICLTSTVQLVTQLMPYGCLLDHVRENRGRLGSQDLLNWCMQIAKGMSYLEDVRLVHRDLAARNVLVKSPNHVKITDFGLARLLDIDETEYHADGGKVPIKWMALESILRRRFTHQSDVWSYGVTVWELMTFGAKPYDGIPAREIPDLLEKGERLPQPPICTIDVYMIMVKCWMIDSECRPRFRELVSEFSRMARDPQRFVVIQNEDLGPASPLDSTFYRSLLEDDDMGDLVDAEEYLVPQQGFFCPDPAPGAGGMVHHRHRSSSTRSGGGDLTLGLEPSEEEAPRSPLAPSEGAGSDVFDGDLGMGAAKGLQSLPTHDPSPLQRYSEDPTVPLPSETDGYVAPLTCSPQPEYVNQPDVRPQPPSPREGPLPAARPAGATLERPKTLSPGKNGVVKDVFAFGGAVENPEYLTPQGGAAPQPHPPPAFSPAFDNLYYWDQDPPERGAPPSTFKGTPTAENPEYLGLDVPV

COc1ccccc1-c1nnc(SCC(=O)NC2CCCCC2)o1
87.8%: viability [6, 17]
88.2%: viability [6, 16]
inactive: Her2 level [2] 72.5% | viability [3] 83% | viability [4] 89.7% | viability [5] 87.8% | differential viability (reversal) ([6]; H69AR cells + 2 uM doxorubicin) -0.34% | inhibition [7] 6.13% | inhibition [8] 1.31% | growth inhibition [9] 1.35% | growth inhibition [10] 10.7% | viability increase [11] -3.27% | viability [12] 94.6% | viability [13] 94.5% | inhibition [14] -0.42% | RAM network inhibition [15] 3.73%
83%: viability [1]

O=C1CC(c2ccccc2)CC(O)=C1C=NCCN1CCOCC1 (stereo not drawn)
102%: viability [6, 17]
inactive: Her2 level [2] 85.5% | viability [3] 96.5% | viability [4] 85.7% | viability [5] 102% | differential viability (reversal) ([6]; H69AR cells + 2 uM doxorubicin) 5.44% | inhibition [7] -7.97% | inhibition [8] -1.48% | growth inhibition [9] -4.59% | growth inhibition [10] 9.74% | viability increase [11] 0.42% | viability [12] 94.7% | viability [13] 93.2% | inhibition [14] 1.16% | RAM network inhibition [15] -0.52%
96.5%: viability [1]
96.2%: viability [6, 16]

COc1cccc(C2=NOC(C(=O)N3CCN(c4ccccc4)CC3)C2)c1OC (stereo not drawn)
104%: viability [1]
86.5%: viability [6, 17]
inactive: Her2 level [2] 97.5% | viability [3] 104% | viability [4] 95.9% | viability [5] 86.5% | differential viability (reversal) ([6]; H69AR cells + 2 uM doxorubicin) -12% | inhibition [7] -6.13% | inhibition [8] 0% | growth inhibition [9] -7.02% | growth inhibition [10] -5.35% | viability increase [11] 2.2% | viability [12] 93.6% | viability [13] 96.5% | inhibition [14] -0.58% | RAM network inhibition [15] 1%
98.5%: viability [6, 16]

CC(C)OC(=O)c1ccc(OC(=O)c2cccnc2)cc1
inactive: Her2 level [2] 100% | viability [3] 91.5% | viability [4] 102% | viability [5] 106% | differential viability (reversal) ([6]; H69AR cells + 2 uM doxorubicin) 11.3% | inhibition [7] 3.65% | inhibition [8] -3.44% | growth inhibition [9] 2.51% | growth inhibition [10] 12.6% | viability increase [11] -2.98% | viability [12] 92.9% | viability [13] 91.3% | inhibition [14] 2.02% | RAM network inhibition [15] 2.34%
106%: viability [6, 17]
91.5%: viability [1]
94.6%: viability [6, 16]

CCS(=O)(=O)c1nc2ccccc2n1Cc1ccccc1Cl
101%: viability [1]
74.1%: viability [6, 17]
83.6%: viability [6, 16]
inactive: Her2 level [2] 93% | viability [3] 101% | viability [4] 109% | viability [5] 74.1% | differential viability (reversal) ([6]; H69AR cells + 2 uM doxorubicin) -9.51% | inhibition [7] -0.27% | inhibition [8] 5.33% | growth inhibition [9] -25.4% | growth inhibition [10] -20.7% | viability increase [11] -4.6% | viability [12] 71% | viability [13] 61.5% | inhibition [14] -0.515% | RAM network inhibition [15] 5.91%

COc1ccc(S(=O)(=O)N(CC(=O)N2CCN(c3ccccc3OC)CC2)c2ccccc2)cc1
95.4%: viability [6, 16]
inactive: Her2 level [2] 108% | viability [3] 74% | viability [4] 51.8% | viability [5] 86.8% | differential viability (reversal) ([6]; H69AR cells + 2 uM doxorubicin) -8.61% | inhibition [7] -6.35% | inhibition [8] -2.3% | growth inhibition [9] -11.3% | growth inhibition [10] -11.3% | viability increase [11] 5.84% | viability [12] 67.2% | viability [13] 72.3% | inhibition [14] 0.87% | RAM network inhibition [15] 2.02%
74%: viability [1]
86.8%: viability [6, 17]

Cc1ccc(C(c2sc3ncnn3c2O)N2CC(C)CC(C)C2)cc1 (stereo not drawn)
97.9%: viability [6, 17]
inactive: Her2 level [2] 102% | viability [3] 118% | viability [4] 82.8% | viability [5] 97.9% | differential viability (reversal) ([6]; H69AR cells + 2 uM doxorubicin) 13.6% | inhibition [7] -4.53% | inhibition [8] 1.67% | growth inhibition [9] -6.75% | growth inhibition [10] -6.62% | viability increase [11] 4.2% | viability [12] 99.8% | viability [13] 97% | inhibition [14] 0.24% | RAM network inhibition [15] 1.25%
84.3%: viability [6, 16]
118%: viability [1]

C=CCn1c(SC(C)C(=O)NC2(C#N)CCCCC2)nnc1-c1ccc(OC)cc1 (stereo not drawn)
inactive: Her2 level [2] 73.5% | viability [3] 90% | viability [4] 109% | viability [5] 92.2% | differential viability (reversal) ([6]; H69AR cells + 2 uM doxorubicin) 13.9% | inhibition [7] -7.07% | inhibition [8] -5.25% | growth inhibition [9] -4.51% | growth inhibition [10] -9.22% | viability increase [11] -2.25% | viability [12] 90% | viability [13] 87.7% | inhibition [14] 1.29% | RAM network inhibition [15] 0.47%
78.3%: viability [6, 16]
92.2%: viability [6, 17]
90%: viability [1]

CC(=O)c1cccc(NC(=O)CCOc2ccccc2)c1
inactive: Her2 level [2] 121% | viability [3] 96% | viability [4] 106% | viability [5] 98.3% | differential viability (reversal) ([6]; H69AR cells + 2 uM doxorubicin) 1.96% | inhibition [7] 1.04% | inhibition [8] -12.8% | growth inhibition [9] 5.62% | growth inhibition [10] 4.36% | viability increase [11] -1.33% | viability [12] 102% | viability [13] 95% | inhibition [14] 1.27% | RAM network inhibition [15] 1.57%
96%: viability [1]
96.3%: viability [6, 16]
98.3%: viability [6, 17]
